Results reported in PubChem BioAssay.
Active and inactive are the calls of the source.

Legend:
[1] = tested on: PRMT1 (protein arginine N-methyltransferase 1); assay: PRMT1 binders on small-molecule microarrays, primary screen, biochemical, small-molecule microarray, 635 nm fluorescence (AID 1088); details: small-molecule microarray binding, higher = more signal;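 further: binding of Prmt1 protein to compounds spotted on small-molecule microarray slides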
[2] = yeast growth modulation, basal conditions, primary screen, YJM789 clinical isolate, OD600, 24 h (AID 1089);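 further: growth of clinical yeast isolate S. cerevisiae YJM 789 seeded 1000 cells per well; test concentration not given here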; details: S. cerevisiae YJM789 growth, higher = more signal, called active from +8 up or from −8 down
[3] = fission yeast growth modulation, primary screen, strain 972, OD600, 24 h, no modulator (AID 1090);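 further: basal condition with compound alone and no growth modifier present; test concentration not given here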; details: S. pombe 972 growth, higher = more signal, called active from +8 up or from −8 down
[4] = S. cerevisiae growth modulation with rapamycin, primary screen, strain BY4716, OD600, 96 h (AID 1091); details: higher = more signal, called active from +8 up or from −8 down; further: test concentration not given here
[5] = target: Torsin-1A-interacting protein 2 (Homo sapiens) (UniProt Q8NFQ8); assay: LULL1 binders on small-molecule microarray, primary screen, cell lysate, human LULL1 lysate, 635/667 nm fluorescence (AID 1092); details: hLULL1 lysate binding, 635 nm fluorescence, higher = more signal;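 further: probe is lysate of COS7 cells overexpressing human LULL1; score merges per-feature 667 nm fluorescence with signal-to-noise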
[6] = E. coli growth modulation, two-sided OD650, primary screen, E. coli filamentation project, strain DRC41, 24 h (AID 1093); details: OD650, 24 h, higher = more signal, called active from +8 up or from −8 down;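 further: MC1000 strain lacking acrAB efflux and sulA so SOS filamentation is blocked; test concentration not given here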
[7] = small-molecule microarray binders of probe aLefty2, primary screen, biochemical, biotinylated probe, 635/667 nm fluorescence (AID 1094); details: higher = more signal;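 further: score merges spot fluorescence near 667 nm with spot signal-to-noise ratio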
[8] = tested on: Noggin (protein binding on small-molecule microarray); assay: Noggin binders on small-molecule microarray, primary screen, biochemical, 635/667 nm fluorescence (AID 1095); details: 635 nm fluorescence, higher = more signal;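 further: score merges 667 nm feature fluorescence with signal to noise over triplicate slides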
[9] = target: Neurogenic locus notch homolog protein 3 (Homo sapiens) (UniProt Q9UM47); assay: NOTCH3 binders on small-molecule microarray, primary screen, biochemical, 635/667 nm fluorescence (AID 1096); details: NOTCH3 binding, 635 nm fluorescence, higher = more signal
[10] = small-molecule microarray binders of probe aEGFR, primary screen, biochemical, biotinylated probe, 635/667 nm fluorescence (AID 1097); details: higher = more signal;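 further: probe is a biotinylated anti-EGFR antibody binding compounds printed on slides; score combines fluorescence near 667 nm and signal to noise of each spot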

Torsin-1A-interacting protein 2 (Homo sapiens), sequence (Q8NFQ8 whole entry, looked up): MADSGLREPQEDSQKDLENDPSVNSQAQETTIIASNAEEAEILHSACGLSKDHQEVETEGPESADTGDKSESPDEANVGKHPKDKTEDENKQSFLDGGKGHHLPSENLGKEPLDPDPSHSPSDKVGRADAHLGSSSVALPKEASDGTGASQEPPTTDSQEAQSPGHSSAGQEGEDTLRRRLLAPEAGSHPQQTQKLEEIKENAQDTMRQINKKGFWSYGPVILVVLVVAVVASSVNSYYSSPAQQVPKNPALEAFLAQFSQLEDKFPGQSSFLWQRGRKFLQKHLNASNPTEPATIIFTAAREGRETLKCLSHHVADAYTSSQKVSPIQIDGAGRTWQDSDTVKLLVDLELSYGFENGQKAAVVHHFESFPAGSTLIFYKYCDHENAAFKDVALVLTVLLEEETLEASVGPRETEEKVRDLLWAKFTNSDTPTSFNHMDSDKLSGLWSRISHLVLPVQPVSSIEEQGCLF
Neurogenic locus notch homolog protein 3 (Homo sapiens), sequence (Q9UM47 whole entry, looked up): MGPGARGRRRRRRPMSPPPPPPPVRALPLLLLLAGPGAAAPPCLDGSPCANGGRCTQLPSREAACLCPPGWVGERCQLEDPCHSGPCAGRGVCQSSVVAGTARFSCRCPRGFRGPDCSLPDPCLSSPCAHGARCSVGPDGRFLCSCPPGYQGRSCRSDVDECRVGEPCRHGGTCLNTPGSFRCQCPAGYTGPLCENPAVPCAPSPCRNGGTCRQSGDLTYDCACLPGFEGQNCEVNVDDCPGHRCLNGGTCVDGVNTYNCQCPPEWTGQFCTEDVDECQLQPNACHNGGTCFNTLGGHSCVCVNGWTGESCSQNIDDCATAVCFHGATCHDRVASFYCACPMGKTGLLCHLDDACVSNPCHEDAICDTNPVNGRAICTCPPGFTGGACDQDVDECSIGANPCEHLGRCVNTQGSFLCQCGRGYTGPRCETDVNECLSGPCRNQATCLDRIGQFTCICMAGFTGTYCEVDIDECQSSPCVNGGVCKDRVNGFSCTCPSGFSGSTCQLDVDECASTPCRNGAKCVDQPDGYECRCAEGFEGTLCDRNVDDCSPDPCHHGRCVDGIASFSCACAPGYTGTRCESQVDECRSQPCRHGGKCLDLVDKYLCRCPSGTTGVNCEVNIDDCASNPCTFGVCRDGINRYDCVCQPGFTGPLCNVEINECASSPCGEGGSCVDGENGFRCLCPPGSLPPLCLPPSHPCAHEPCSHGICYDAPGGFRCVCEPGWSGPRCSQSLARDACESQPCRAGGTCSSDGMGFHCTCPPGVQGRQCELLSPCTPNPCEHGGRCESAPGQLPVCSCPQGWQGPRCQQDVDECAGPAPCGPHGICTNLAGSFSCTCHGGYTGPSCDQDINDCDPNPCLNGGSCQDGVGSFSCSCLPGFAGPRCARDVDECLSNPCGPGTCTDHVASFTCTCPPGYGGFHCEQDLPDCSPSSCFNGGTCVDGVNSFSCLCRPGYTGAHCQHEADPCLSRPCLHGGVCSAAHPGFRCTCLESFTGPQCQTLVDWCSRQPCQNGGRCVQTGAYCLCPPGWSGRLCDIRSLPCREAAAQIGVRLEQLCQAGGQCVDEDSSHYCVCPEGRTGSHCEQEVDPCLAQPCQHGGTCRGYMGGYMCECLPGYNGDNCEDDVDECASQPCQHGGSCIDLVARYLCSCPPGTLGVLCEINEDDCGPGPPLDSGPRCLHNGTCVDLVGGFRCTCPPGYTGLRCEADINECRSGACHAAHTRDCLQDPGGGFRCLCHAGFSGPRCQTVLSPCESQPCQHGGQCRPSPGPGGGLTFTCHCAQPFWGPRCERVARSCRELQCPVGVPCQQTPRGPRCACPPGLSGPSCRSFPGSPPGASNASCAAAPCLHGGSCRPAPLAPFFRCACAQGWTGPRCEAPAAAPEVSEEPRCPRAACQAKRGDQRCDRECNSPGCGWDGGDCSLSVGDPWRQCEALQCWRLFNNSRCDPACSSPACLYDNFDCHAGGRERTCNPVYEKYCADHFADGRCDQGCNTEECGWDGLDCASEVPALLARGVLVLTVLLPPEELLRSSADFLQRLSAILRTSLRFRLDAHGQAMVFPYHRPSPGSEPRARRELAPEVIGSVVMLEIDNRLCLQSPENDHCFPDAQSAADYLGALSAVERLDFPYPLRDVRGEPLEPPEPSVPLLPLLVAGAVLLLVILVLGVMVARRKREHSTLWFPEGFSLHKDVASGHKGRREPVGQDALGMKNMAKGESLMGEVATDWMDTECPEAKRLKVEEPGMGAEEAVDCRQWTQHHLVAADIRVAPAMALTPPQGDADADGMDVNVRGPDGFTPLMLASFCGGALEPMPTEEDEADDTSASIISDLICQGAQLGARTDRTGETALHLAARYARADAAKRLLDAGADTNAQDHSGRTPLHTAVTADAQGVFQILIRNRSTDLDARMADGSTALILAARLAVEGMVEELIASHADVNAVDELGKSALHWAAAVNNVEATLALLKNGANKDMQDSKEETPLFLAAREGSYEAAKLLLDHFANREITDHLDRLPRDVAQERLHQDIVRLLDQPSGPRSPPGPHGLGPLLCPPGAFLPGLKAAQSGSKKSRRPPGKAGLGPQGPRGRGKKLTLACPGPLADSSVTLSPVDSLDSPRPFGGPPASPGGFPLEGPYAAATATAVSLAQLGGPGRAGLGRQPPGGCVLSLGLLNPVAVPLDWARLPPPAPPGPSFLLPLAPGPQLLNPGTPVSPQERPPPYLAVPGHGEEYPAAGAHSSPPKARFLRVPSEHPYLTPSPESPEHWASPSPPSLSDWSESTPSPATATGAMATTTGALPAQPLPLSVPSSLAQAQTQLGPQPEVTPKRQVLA

| SMILES | composite z-score [1] | z-score [2] | z-score [3] | z-score [4] | composite z-score [5] | z-score [6] | composite z-score [7] | composite z-score [8] | composite z-score [9] | composite z-score [10] |
| --- | --- | --- | --- | --- | --- | --- | --- | --- | --- | --- |
| COCCOC(=O)N1C(=O)[C@@]2(c3cc(C#CC4(O)CCCCCC4)ccc31)[C@H](C(N)=O)[C@H]1C(=O)O[C@H](c3ccccc3)[C@H](c3ccccc3)N1[C@@H]2c1ccc(O)cc1 | 1.55 | 0.121 (inactive) | 0.182 (inactive) | 0.523 (inactive) | 2.41 | -0.426 (inactive) | -0.0009 | 1.53 | 1.12 | -0.0418 |
| O=C(O)[C@H]1C[C@H]2C(=O)N3CCC[C@H]3C(=O)N2[C@H]1c1cccc(OCCO)c1 | 1.04 | -0.187 (inactive) | -0.391 (inactive) | 0.0709 (inactive) | 2.55 | 0.849 (inactive) | 0.027 | 0.287 | 0.237 | -0.109 |
| CCCCN1CC=CC23O[C@@H]4/C=C\CCC(C)OC(=O)C4[C@H]2C(=O)N(CCCCCCO)[C@@H]3C1=O (stereo not given in full) | -0.969 | -0.287 (inactive) | -0.737 (inactive) | 0.045 (inactive) | 1.4 | 0.272 (inactive) | -0.212 | -0.806 | -0.407 | -0.313 |
| C=CCC(OC(C)=O)[C@@H]1[C@@H](N(Cc2cc3ccccc3o2)C(=O)Cc2ccc(F)cc2)c2cc(OCCCO)ccc2N1C(=O)c1ccc2ccccc2n1 (stereo not given in full) | -0.22 | -0.271 (inactive) | -0.448 (inactive) | -0.258 (inactive) | -0.136 | -0.494 (inactive) | 0.055 | -0.145 | -0.814 | -0.0573 |
| CC[C@@H]1[C@H]2C3C(=O)N(CC)C(=O)C3CC(=O)[C@H]2[C@H](c2ccc(C)cc2)N1S(=O)(=O)c1ccc(C)cc1 (stereo not given in full) | 1.09 | 0.0287 (inactive) | 1.15 (inactive) | 1.6 (inactive) | 2.75 | -0.243 (inactive) | -0.203 | 0.712 | 1.12 | -0.0353 |
| CC1CC/C=C\[C@H]2OC34C=CCN(C(C)C)C(=O)[C@H]3N(CCCCCO)C(=O)[C@@H]4C2C(=O)O1 (stereo not given in full) | -0.897 | -0.104 (inactive) | -0.931 (inactive) | -0.958 (inactive) | -0.573 | 0.827 (inactive) | -0.139 | -1.43 | -0.208 | -0.281 |
| C=CCOC(=O)[C@@H]1[C@H]2C(=O)O[C@H](c3ccccc3)[C@H](c3ccccc3)N2[C@H](c2ccc(OCCOC(=O)[C@H]3C[C@H]4C(=O)N[C@@H](CCCCNC(C)=O)C(=O)N4[C@H]3c3cccc(OCCO)c3)cc2)[C@@]12C(=O)Nc1ccc(I)cc12 | 1.54 | 1.71 (inactive) | 1.38 (inactive) | 3.9 (inactive) | 1.78 | 0.136 (inactive) | -0.195 | 1.68 | 1.12 | -0.0882 |
| C[C@]1(C(=O)NC2CC2)c2ccccc2C(=O)N(Cc2ccc(OC(F)(F)F)cc2)[C@H]1c1ccc(CO)cc1 | -0.613 | -0.352 (inactive) | -0.0814 (inactive) | -0.439 (inactive) | 1.77 | 0.735 (inactive) | -0.128 | -0.221 | -0.943 | -0.169 |
| Cc1ccc(S[C@]2(C(=O)NCC(F)(F)F)CC(=O)N(Cc3ccccc3)[C@@H]2c2ccc(CO)cc2)cc1 | 0.293 | 0.249 (inactive) | -1.2 (inactive) | -0.711 (inactive) | 2.06 | -1.68 (inactive) | -0.137 | -0.92 | -0.681 | -0.178 |
| CC(C)C[C@@H]1NC(=O)[C@H]2C[C@@H](C(=O)NCCCCCC[N+](C)(C)C)[C@@H](c3cccc(OCCO)c3)N2C1=O | 1.13 | -1.15 (inactive) | -0.455 (inactive) | -0.794 (inactive) | 2.49 | 0.319 (inactive) | -0.166 | 1.47 | 1.07 | 0.038 |
| CC(C)(C)OC(=O)CC[C@@]1(C(=O)O)N=C(c2ccc(OCCCO)cc2)O[C@@H]1c1ccccc1CN=[N+]=[N-] | 1.29 | 0.947 (inactive) | 0.642 (inactive) | 0.0515 (inactive) | 2.84 | 0.882 (inactive) | 0.36 | -0.195 | 0.44 | 0.272 |
| COc1ccc(CCNC(=O)[C@@]2(Sc3ccc(C)cc3)CC(=O)N(Cc3cc(C(F)(F)F)cc(C(F)(F)F)c3)[C@@H]2c2ccc(CO)cc2I)cc1 | 1.46 | -2.62 (inactive) | -3.09 (inactive) | 2.1 (inactive) | 1.94 | 0.152 (inactive) | -0.0208 | -0.299 | -0.0768 | -0.24 |
| COc1ccc(C(O)C2C=CC3C(=O)N(c4ccccc4)C(=O)C3N2Nc2ccc(C#N)cc2)c2ccccc12 (stereo not given) | 1.35 | -1.89 (inactive) | 2.35 (inactive) | 0.906 (inactive) | 3.38 | -0.945 (inactive) | 0.397 | 0.238 | 1.08 | -0.0424 |
| CN(C)CCCNC(=O)[C@@]1(C)c2ccccc2C(=O)N(Cc2cc(C(F)(F)F)cc(C(F)(F)F)c2)[C@H]1c1ccc(CO)cc1 | 0.0376 | 0.113 (inactive) | -1.83 (inactive) | -0.945 (inactive) | 0.324 | -0.72 (inactive) | -0.192 | -1.19 | -0.35 | -0.186 |
| C=C(C(=O)CC[C@H](OC(C)=O)c1cccc(OCCO)c1)C(C)C | 0.385 | 0.574 (inactive) | -0.299 (inactive) | -0.0905 (inactive) | 0.355 | 1.04 (inactive) | -0.121 | -0.621 | -0.594 | -0.113 |
| C[C@]1(C(=O)O)c2ccccc2C(=O)N(Cc2ccccc2)[C@H]1c1ccc(CO)cc1 | -1.68 | 1.09 (inactive) | 0.468 (inactive) | 1.37 (inactive) | -0.884 | 0.651 (inactive) | 0.119 | -1.51 | -1.9 | -0.288 |
| COc1ccc([Si](C)(C)[C@@H]2[C@@H](CCO)O[C@]3(C(=O)N(Cc4cccc(N5C(=O)c6ccccc6Oc6ccccc65)c4)c4ccccc43)[C@H]2C)cc1 | 1.17 | 2.79 (inactive) | -0.483 (inactive) | 36.9 (active) | 1.46 | 1.21 (inactive) | -0.0666 | -0.224 | 0.0578 | -0.281 |
| CCOC(=O)C1=C[C@@H](c2ccccc2)N(S(=O)(=O)c2ccc(C)cc2)[C@H]1c1cccc(Cl)c1 | 1.57 | 0.962 (inactive) | 1.71 (inactive) | 2.24 (inactive) | 2.67 | -0.913 (inactive) | 0.268 | 0.688 | 1.07 | 0.143 |
| COc1c(C)cc(-c2cc3c(c(Cc4ccccc4)n2)[Si](C(C)C)(C(C)C)OC3)cc1C | -0.13 | 0.784 (inactive) | 0.567 (inactive) | 1.04 (inactive) | 0.323 | -0.733 (inactive) | -0.157 | 0.529 | 0.598 | -0.0509 |
| CC(C)(C)N1CC=CC23O[C@@H]4C=CCOC(=O)[C@@H]4[C@H]2C(=O)N(CCCO)[C@@H]3C1=O (stereo not given in full) | -0.768 | 0.149 (inactive) | 0.0155 (inactive) | -0.288 (inactive) | -0.558 | 1.27 (inactive) | -0.147 | -1.62 | -1.54 | -0.314 |
| C[n+]1ccc(CCCO)cc1 | 0.618 | 0.654 (inactive) | -0.96 (inactive) | 0.316 (inactive) | 0.427 | -2.1 (inactive) | 0.181 | 0.436 | -0.13 | 0.0455 |
| COCCOC(=O)N1C(=O)[C@@]2(c3cc(C#CC4=CCCCC4)ccc31)[C@H](C(=O)N1CCN(c3ncccn3)CC1)[C@H]1C(=O)O[C@H](c3ccccc3)[C@H](c3ccccc3)N1[C@@H]2c1ccc(O)cc1 | 1.53 | 0.783 (inactive) | 0.883 (inactive) | 2.1 (inactive) | 1.53 | -0.56 (inactive) | 0.0848 | 0.568 | 1.09 | 0.0891 |
| C=CCNC(=O)[C@H]1[C@@H]2C(=O)O[C@@H](c3ccccc3)[C@@H](c3ccccc3)N2[C@@H](c2ccccc2OCCO)[C@]12C(=O)N(C(=O)OCCOC)c1ccc(C#CC3=CCCCC3)cc12 | 1.55 | 1.85 (inactive) | -1.02 (inactive) | 4.29 (inactive) | 2.38 | 1.23 (inactive) | 0.304 | 0.843 | 1.05 | 0.34 |
| O=C1O[C@@H](c2ccccc2)[C@@H](c2ccccc2)N2[C@@H](c3ccccc3OCCO)[C@]3(C(=O)Nc4ccc(C#CCCO)cc43)[C@@H](C(=O)N3CCN(c4ncccn4)CC3)[C@H]12 | 1.55 | 1.75 (inactive) | -0.631 (inactive) | 3.99 (inactive) | 2.93 | 0.935 (inactive) | -0.0708 | 0.207 | 0.59 | -0.0858 |
| O=C1OCC=C[C@H]2OC34C=CCN(Cn5nnc6ccccc65)C(=O)[C@H]3N(CCCCCCO)C(=O)[C@@H]4[C@@H]12 (stereo not given in full) | -0.184 | -1.47 (inactive) | -1.19 (inactive) | -0.66 (inactive) | 1.29 | -0.218 (inactive) | -0.0356 | -1.04 | -0.0986 | -0.195 |
| C=CCOC(=O)[C@H]1[C@@H]2C(=O)O[C@@H](c3ccccc3)[C@@H](c3ccccc3)N2[C@@H](c2ccc(OCCOC(=O)[C@H]3C[C@H]4C(=O)N[C@@H](CCCC[N+](C)(C)C)C(=O)N4[C@H]3c3cccc(OCCO)c3)cc2)[C@]12C(=O)Nc1ccc(I)cc12 | 1.29 | 1.11 (inactive) | 2.23 (inactive) | 4.75 (inactive) | 0.7 | 0.396 (inactive) | -0.166 | 0.673 | 0.456 | 0.002 |
